Hits are enriched below; roughly 4.1% of the tested compounds scored in any of these assays.
tim10-1 inh = growth inhibitors of tim10-1 mutant yeast, primary screen, luminescence, uHTS | S. cerevisiae tim10-1 ts strain growth, BacTiter-Glo, 24 h | inhibition, % at 20 µM | 330,000 tested, 2.2% active | AID 463190, 2010;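 active = inhibition of at least 40%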;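 note: mutant grown at 25 °C; 0% = DMSO wells with yeast and 100% = wells holding no yeast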
PfHsp90 yeast 2 = growth inhibition of PfHsp90-expressing yeast, primary screen, antimalarial PfHsp90 inhibitor project, S. cerevisiae, BacTiter-Glo luminescence, single point, set 2; BacTiter-Glo ATP, 48 h; yeast lacking PDR1 and PDR3 efflux regulators; inhibition, % at 9.4 µM; 310,000 tested, 0.32% active;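 active = every replicate shows inhibition above about 80%, whatever the replicate mean, limit read from the data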;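 note: 0% = DMSO neutral controls and 100% = 20 µM radicicol positive controls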
NALP3 yeast inh = NALP3 inflammasome inhibitors in reconstituted yeast, primary screen, luminescence, uHTS | AID 2825, 2010 | inhibition, % at 10 µM | Yeast reconstituted NLRP3/ASC/caspase-1, beta-gal luminescence, 24 h | 330,000 tested, 0.39% active;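 active = inhibition of 50% or more; inactive = inhibition below 50%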;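 note: plate controls were induced DMSO wells for no effect and uninduced yeast grown without galactose for full effect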
NALP1 inh = NALP1 inflammasome inhibitors in reconstituted yeast, colorimetric, S. cerevisiae, triplicate retest | inhibition, % at 10 µM | S. cerevisiae NALP1/ASC/caspase-1 growth, X-gal OD620, 72 h | 280,000 tested, 0.61% active; in the data active = inhibition mostly above about 24%, no sharp cut-off; inactive = mostly below about 32%
TIM10 inh = growth inhibitors of isogenic TIM10 control yeast, primary screen, counter-screen for tim10-1 yeast inhibitor project, luminescence, uHTS; S. cerevisiae TIM10 strain growth, BacTiter-Glo luminescence, 24 h; inhibition, % at 10 µM; AID 463195, 2010; 330,000 tested, 1.4% active;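 active = inhibition of 40% or more at the single tested concentration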;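 note: wild-type TIM10 isogenic control strain grown at permissive 25 °C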
tim23-1 inh = growth inhibitors of tim23-1 mutant yeast, primary screen, luminescence, uHTS; 330,000 tested, 1.3% active; S. cerevisiae tim23-1 growth, BacTiter-Glo luminescence, 24 h; AID 463212, 2010; inhibition, % at 20 µM;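 active = growth inhibition of the mutant yeast at or above 50%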;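 note: temperature-sensitive mutant grown at 25 °C; plate controls were DMSO-treated mutant yeast for no effect and medium wells lacking yeast for full effect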
tim23-1 confirm = tim23-1 mutant yeast growth inhibitors, confirmation, luminescence, single concentration; inhibition, % at 20 µM; S. cerevisiae tim23-1 growth, BacTiter-Glo luminescence, 24 h; 4,400 tested, 83% active; shares compounds with tim23-1 inh;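 active = inhibition above about 39% in either of two replicate wells at 20 µM, limit read from the data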;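 note: temperature-sensitive tim23-1 mutant grown at 25 °C; 0% = DMSO wells with yeast and 100% = medium wells without yeast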
* marks the source's active call; other numbers are inactive results; nt = no result shown.

SMILES	tim10-1 inh	PfHsp90 yeast 2	NALP3 yeast inh	NALP1 inh	TIM10 inh	tim23-1 inh	tim23-1 confirm
Cc1ccc(C(=O)CCC(=O)Nc2ncccc2O)cc1	9	nt	15	nt	5	55*	4
O=C(NNC1=C(C(=O)C(F)(F)F)CCC1)c1cccc(Cl)c1	-40	51	5	-9	-75	-6	nt
COc1c(Cl)cccc1-c1cn2ccccc2n1	6	30	41	nt	20	55*	34
CCOc1cc(/C=C2\COc3ccccc3C2=O)cc(Br)c1OCC(=O)N(C)C	10	47	42	16	2	50*	57*
CCCn1c(SCC(=O)Nc2cc(S(=O)(=O)N3CCCCC3)ccc2C)n[nH]c1=O	-5	8	1	nt	-4	-6	nt
CN(C)CC1CCC/C(=C/c2ccc(Cl)cc2)C1=O (stereo not given)	nt	-26	nt	nt	nt	nt	nt
CN(C)c1ccc(C(=O)/C=C/c2cccnc2)cc1	19	-10	29	-3	9	19	nt
Cc1cc(C)c2oc(-c3cccc(N)c3)nc2c1	14	-53	19	9	-25	64*	60*
COc1ccccc1CN1CC(C(=O)NCCN2CCOC2=O)CCC1=O (stereo not given)	-2	-16	10	-2	-1	-5	nt
COc1ccc(N2CCN(C(=O)c3cn(C4CCCC4)c(=O)c4c3c3ccccc3n4C)CC2)cc1	20	8	12	3	31	-2	nt
Cc1ccc(NC(=O)CCC(=O)c2ccc(Cl)s2)nc1	-34	8	29	nt	9	-2	nt
Cc1[nH]c(=O)[nH]c(=O)c1S(=O)(=O)Nc1ccc(Br)cc1F	6	1	17	8	-6	-4	nt
CC1(C)CC(=O)C=C(c2ccc(I)cc2)C1	13	13	19	nt	-12	51*	41*
Cc1ccc(C2=N/C(=C\c3ccc(F)cc3)C(=O)N2)cc1	16	6	30	nt	28	15	nt
COCC(=O)N/N=C\c1ccccc1OC/C=C/c1ccccc1	25	-28	9	18	19	51*	39*
O=[N+]([O-])c1cc(Br)c(Nc2ccccc2)c([N+](=O)[O-])c1	21	120*	-5	22	7	54*	-22
CCOc1ccccc1CN1CCNC(=O)C1CC(=O)N(C)Cc1cnccn1 (stereo not given)	-16	-9	6	9	-6	1	nt
Cc1noc(NS(=O)(=O)c2ccc(NC(=O)/C=C/c3ccccc3)cc2)c1C	0	13	1	nt	-2	2	nt
COc1ccc(N(CC(=O)NC(C)(C)C)C(=O)CCC(=O)Nc2nccs2)c(OC)c1	-4	2	29	14	0	-4	nt
CN(C(=O)COC(=O)C12CC3CC(CC(Cl)(C3)C1)C2)c1ccccc1	23	nt	-6	nt	26	56*	44*
COc1ccc(CNCCS(=O)(=O)NN2CCOCC2)cc1	8	9	nt	nt	3	34	nt
CCN(CC)C(=O)OCCc1cc2ccccc2c(=O)o1	13	14	8	nt	2	10	nt
CCOC(=O)N1CCN(C(=O)Nc2ccc3nc(C)sc3c2)CC1	-3	-8	-6	26	6	-4	nt
O=C1[C@H]2CCC=C[C@H]2[C@H](c2ccccc2Br)N1Cc1ccccc1	31	-34	nt	nt	17	57*	32
O=C(Cn1nc(C(=O)O)c2ccccc2c1=O)Nc1cc(S(=O)(=O)N2CCOCC2)ccc1Cl	-2	-29	13	nt	-10	-2	nt
SMILES	tim10-1 inh	PfHsp90 yeast 2	NALP3 yeast inh	NALP1 inh	TIM10 inh	tim23-1 inh	tim23-1 confirm
O=C(N/N=C/c1ccccn1)c1ccc(Cl)c(Cl)c1	27	-4	39	13	24	62*	49*
Nc1cc(S(=O)(=O)Nc2ccccc2Cl)ccc1N1CCCCC1	36	-50	4	nt	31	58*	62*
O=[N+]([O-])c1ccc(NN=Cc2ccc3c(c2)OCO3)nc1	nt	-16	nt	nt	nt	nt	nt
O=C(CSc1nc(C(F)(F)F)cc(=O)[nH]1)N1CCC(Cc2ccccc2)CC1	7	-3	16	nt	3	6	nt
Cc1occc1C(=O)N/N=C/C(Br)=C\c1ccccc1	14	7	32	2	30	63*	67*
O=C(O)c1ccc(NS(=O)(=O)Cc2ccc(Cl)c(Cl)c2)cc1	nt	-1	nt	nt	nt	nt	nt
COc1ccc(S(=O)(=O)N2CCOC23CCN(S(=O)(=O)c2cc(F)ccc2F)CC3)cc1	35	15	35	nt	-5	53*	38
O=C(N/N=C/c1ccccn1)c1ccc(NC(=O)c2ccccc2Cl)cc1	-84	0	6	-4	-6	-29	nt
COc1ccc(-c2noc(N3CCC(C(=O)Nc4cc(OC)c(OC)c(OC)c4)CC3)n2)cc1	8	13	11	-1	-4	-5	nt
CN(CC(=O)N(C)CC(=O)Nc1c(Cl)cccc1Cl)Cc1ccc(Br)s1	8	-9	14	nt	4	-1	nt
CCOC(=O)c1c(C=O)c2sc(C)cc2n1C	-1	-5	34	4	-7	53*	45*
CC1=NN(c2ccc(Cl)cc2)C(=O)C1C(c1ccccc1O)c1c(C)[nH]n(-c2ccc(Cl)cc2)c1=O (stereo not given)	39	-43	13	12	31	57*	49*
CCCSC1=C(C#N)C(c2ccccc2C)CC(=O)N1 (stereo not given)	27	nt	7	34	17	51*	44*
COc1ccc(CCNc2oc(-c3ccccc3OC)nc2C#N)cc1	21	6	25	-26	34	58*	62*
O=c1oc2ccc(Br)cc2cc1-c1nc2ccccc2o1	4	16	12	-1	-3	7	nt
CC(C)(C)OC(=O)CC12CCCCC1NC(=O)O2 (stereo not given)	1	-18	16	0	3	9	nt
CCN1C[C@@H]2[C@@H]3C(=O)N(C)C(=O)[C@@H]3[C@](CC)(C1=O)N2C(=O)c1ccc(Cl)cc1	nt	-12	nt	nt	nt	nt	nt
CCOc1cc(Br)c(C(C)NC(=O)c2cccnc2)cc1OCC (stereo not given)	-2	nt	4	nt	-2	15	nt
COc1ccc(/C=C2\C(=O)OCc3cc(OC)c(OC)cc32)cc1OC	23	-1	0	14	27	23	nt
COc1ccc(C2/C=C\CN(C(=O)c3ccccc3)CC(=O)N2Cc2cccc(F)c2)cc1 (stereo not given)	30	5	nt	nt	16	59*	42*
